According to PubChem BioAssay (NCATS):
Inconclusive results are not listed. Activity calls are given as the source filed them. Calls come from the whole dose curve; as a rule, active = well fitted curve in the direction sought with a large enough effect; inconclusive = small, poorly fitted or top-dose-only effect, or another doubt; inactive = no such curve, though single readings can be large; an effect the other way counts as inactive or inconclusive.

What was measured:
[1] = molecular target: Voltage-gated inwardly rectifying potassium channel KCNH2 (Homo sapiens) (UniProt Q12809); assay: qHTS Assay for Small Molecule Inhibitors of the Human hERG Channel Activity (AID 588834);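 note: lower thallium flux fluorescence means stronger hERG block; nearly all actives have a fitted effect of over 50% in size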; note: potency is the fitted concentration of half-maximal effect
How it was run: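 Thallium serves as surrogate for K+ influx through BacMam-delivered hERG in U2OS cells. Compounds are added for about 10 minutes after dye loading; stimulation buffer then starts flux, monitored kinetically on FDSS.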

[2] = molecular target: Luciferin 4-monooxygenase (Photinus pyralis) (UniProt P08659); assay: Biochemical firefly luciferase enzyme assay for NPC (AID 624030); note: nearly all actives have a fitted effect of over 70% in size; note: potency is the fitted concentration of half-maximal effect
How it was run: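 Counter-screen for direct inhibition of the luciferase enzyme by approved-drug library compounds, run at 10 nM enzyme in 50 mM Tris acetate (final). Luminescence was read within 5 min of enzyme-buffer addition and normalized to PTC124 versus DMSO (0%).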

[3] = S16 Schwann cell viability assay (CellTiter-Glo assay) (AID 624031);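 note: native untransfected S16 rat Schwann cells; cellular ATP luminescence as a viability measure; series mostly up to about 58 µM; nearly all actives have a fitted effect of over 70% in size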
How it was run: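 Parental S16 cells, 24 h compound, 37 °C. ATP-luminescence viability; DMSO = 0% activity, empty wells as reference; curves classified by fit quality and efficacy.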

[4] = S16 Schwann cell PMP22 intronic element firefly luciferase assay (AID 624032); note: series mostly up to about 58 µM; nearly all actives have a fitted effect of over 30% in size
How it was run: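 Rat S16 Schwann cells stably carrying a PMP22 intronic element-driven Fluc reporter were seeded overnight, then exposed to compounds for 24 h at 37 °C. Luminescence was normalized to PTC124 (positive control) and DMSO (0% activity).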

Measured: Potency

Chain of Luciferin 4-monooxygenase (Photinus pyralis) (P08659 whole entry, looked up): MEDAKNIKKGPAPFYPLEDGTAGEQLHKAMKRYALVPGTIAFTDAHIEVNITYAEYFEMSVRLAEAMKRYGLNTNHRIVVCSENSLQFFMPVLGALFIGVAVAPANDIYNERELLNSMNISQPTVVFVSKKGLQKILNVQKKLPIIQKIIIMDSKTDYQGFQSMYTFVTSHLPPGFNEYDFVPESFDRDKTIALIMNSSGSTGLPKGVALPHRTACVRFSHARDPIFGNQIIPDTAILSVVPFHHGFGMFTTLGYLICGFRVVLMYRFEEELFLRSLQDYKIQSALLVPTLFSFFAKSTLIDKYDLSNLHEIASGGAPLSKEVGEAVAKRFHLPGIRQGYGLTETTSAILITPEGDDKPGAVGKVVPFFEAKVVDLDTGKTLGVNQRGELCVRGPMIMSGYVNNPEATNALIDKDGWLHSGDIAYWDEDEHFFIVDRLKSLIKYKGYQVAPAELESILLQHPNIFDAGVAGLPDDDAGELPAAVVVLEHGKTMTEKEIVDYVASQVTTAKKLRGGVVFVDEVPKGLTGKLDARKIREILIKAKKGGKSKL
Chain of Voltage-gated inwardly rectifying potassium channel KCNH2 (Homo sapiens) (Q12809 whole entry, looked up): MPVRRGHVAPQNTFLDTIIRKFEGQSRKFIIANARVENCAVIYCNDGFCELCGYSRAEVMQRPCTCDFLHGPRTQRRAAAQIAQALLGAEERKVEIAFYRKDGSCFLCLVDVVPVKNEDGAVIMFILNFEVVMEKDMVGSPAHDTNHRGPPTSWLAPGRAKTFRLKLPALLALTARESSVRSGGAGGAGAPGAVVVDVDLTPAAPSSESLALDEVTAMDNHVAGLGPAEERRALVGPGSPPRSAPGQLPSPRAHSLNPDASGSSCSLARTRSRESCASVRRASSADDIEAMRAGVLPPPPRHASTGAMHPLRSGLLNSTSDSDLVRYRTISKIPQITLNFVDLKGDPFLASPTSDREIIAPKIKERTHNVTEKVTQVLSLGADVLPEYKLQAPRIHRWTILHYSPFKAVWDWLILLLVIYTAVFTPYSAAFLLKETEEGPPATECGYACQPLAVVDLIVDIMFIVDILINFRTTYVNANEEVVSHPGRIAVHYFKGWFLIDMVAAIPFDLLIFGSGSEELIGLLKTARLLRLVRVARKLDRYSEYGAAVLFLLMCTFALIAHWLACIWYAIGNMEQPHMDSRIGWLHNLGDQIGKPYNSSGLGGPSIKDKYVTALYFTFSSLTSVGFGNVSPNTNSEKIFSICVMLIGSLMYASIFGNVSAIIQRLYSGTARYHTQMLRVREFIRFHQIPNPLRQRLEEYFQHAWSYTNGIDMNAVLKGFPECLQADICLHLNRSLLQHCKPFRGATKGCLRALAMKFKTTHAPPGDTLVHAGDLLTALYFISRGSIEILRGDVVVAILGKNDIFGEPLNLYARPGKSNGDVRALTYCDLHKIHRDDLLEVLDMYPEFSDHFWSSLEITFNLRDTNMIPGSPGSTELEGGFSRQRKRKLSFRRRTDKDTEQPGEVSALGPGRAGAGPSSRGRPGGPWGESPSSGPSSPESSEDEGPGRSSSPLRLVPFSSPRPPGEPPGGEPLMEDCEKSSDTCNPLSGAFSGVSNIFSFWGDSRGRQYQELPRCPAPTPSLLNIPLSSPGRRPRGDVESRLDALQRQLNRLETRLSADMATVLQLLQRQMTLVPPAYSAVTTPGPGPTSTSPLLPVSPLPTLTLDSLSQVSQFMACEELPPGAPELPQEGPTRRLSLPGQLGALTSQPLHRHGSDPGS

CCN(CC)CCNC(=O)COc1ccc(OC)cc1
inactive: [1] | [2] | [3] | [4]

COc1cc(C(=S)N2CCOCC2)ccc1O
inactive: [1] | [2] | [3]

O=S(c1cc(Cl)cc(Cl)c1O)c1cc(Cl)cc(Cl)c1O
active: [2] 32.2 µM
inactive: [1] | [3] | [4]

O=C(O)CCc1nc2ccccc2[nH]1
inactive: [1] | [2] | [3] | [4]

O=C(O)CCC(=O)Nc1ccc(S(=O)(=O)Nc2nccs2)cc1
inactive: [1] | [2] | [3] | [4]

CC(C)[N+](C)(C)CC(O)COc1cccc2ccccc12 (stereo not given)
inactive: [1] | [2] | [3] | [4]

CC(=O)O[C@H]1C[C@@H]2CC[C@@H]3[C@H](CC[C@@]4(C)[C@H]3C[C@H]([N+]3(C)CCCCC3)[C@@H]4OC(C)=O)[C@@]2(C)C[C@@H]1N1CCCCC1
inactive: [1] | [2] | [3] | [4]

FC1(F)C(F)(F)C(F)(F)C2(F)C(F)(F)C(F)(F)C(F)(F)C(F)(F)C2(F)C1(F)F (stereo not given)
inactive: [1] | [2] | [3] | [4]

O=C1C(=O)c2ccccc2C(O)=C1C1CCC(c2ccc(Cl)cc2)CC1 (stereo not given)
inactive: [1] | [2] | [3]

C/C=C/c1ccc(O)c(OC)c1
inactive: [1] | [2] | [3] | [4]

CC(=O)Nc1ccc(OCC(O)CNC(C)C)cc1 (stereo not given)
inactive: [1] | [2] | [3] | [4]

CC(=O)O[C@]1(C(C)=O)CC[C@H]2[C@@H]3C=C(Cl)C4=CC(=O)CC[C@]4(C)[C@H]3CC[C@@]21C
inactive: [1] | [2] | [3]

Cc1cccc(C)c1NC(=O)CN1CCCCCC1
inactive: [1] | [2] | [3] | [4]

Cn1c(=O)c2[nH]c(Br)nc2n(C)c1=O
inactive: [1] | [2] | [3]

CN(C)CCOC(c1ccc(Cl)cc1)c1ccccn1 (stereo not given)
active: [1] 14.1 µM
inactive: [2] | [3] | [4]

O=C(O)CCNC(=O)c1ccccc1
inactive: [1] | [2] | [3] | [4]

COc1ccc2c(c1)c1c3n2CCN(C)C3=NCC1
active: [1] 3.98 µM
inactive: [2] | [3] | [4]

Cc1ccc(S(=O)(=O)NC(=O)NC2CCCC2)cc1
inactive: [1] | [2] | [3] | [4]

Cc1cccc(C)c1NC(=O)CN1CCCC1
inactive: [1] | [2] | [3]

O=C(Nc1ccc([N+](=O)[O-])cc1)Nc1ccc([N+](=O)[O-])cc1
active: [1] 14.1 µM
inactive: [2] | [3]

Cc1c[nH]c2ccccc12
inactive: [1] | [2] | [3] | [4]

CCOCCn1c(N2CCCN(C)CC2)nc2ccccc21
active: [1] 1 µM
inactive: [2] | [3] | [4]

CC(C)(C)NC[C@H](O)COc1cccc2c1CCCC2=O
inactive: [1] | [2] | [3] | [4]

NS(=O)(=O)c1ccc(Cl)c(S(N)(=O)=O)c1
inactive: [1] | [2] | [3] | [4]

CCCCCCCCCCCCCC(=O)OC(C)C
inactive: [1] | [2] | [3] | [4]

O=S(=O)(O)c1ccc(O)cc1
inactive: [1] | [2] | [3] | [4]

N#CCC(=O)NN
inactive: [1] | [2] | [3] | [4]

COc1cc(C)nc(-n2nc(C)cc2OC)n1
inactive: [1] | [2] | [3] | [4]

Nc1ccc(C(=O)NCC(=O)O)cc1
inactive: [1] | [2] | [3] | [4]

NC1CCN(c2nc3c(cc2F)c(=O)c(C(=O)O)cn3-c2ccc(F)cc2F)C1 (stereo not given)
inactive: [1] | [2] | [3] | [4]

Cc1cccc(C)c1NC(=O)c1ccccc1C(=O)O
inactive: [1] | [2] | [3] | [4]

Cc1cc(NS(=O)(=O)c2ccc(N)cc2)nc(C)n1
inactive: [1] | [2] | [3] | [4]

OC1C(O)C(O)C(O)C(O)C1O (stereo not given)
inactive: [1] | [2] | [3] | [4]

CC[N+](C)(CC)CCOC(=O)C(O)(c1ccccc1)C1CCCCC1 (stereo not given)
inactive: [1] | [2] | [3] | [4]
